Results filed as inconclusive are left out. Active and inactive are the calls of the source. Unless noted, calls follow the shape of the dose curve; as a rule, active = well fitted curve in the direction sought with a large enough effect; inconclusive = small, poorly fitted or top-dose-only effect, or another doubt; inactive = no such curve, though single readings can be large; an effect the other way counts as inactive or inconclusive.
Columns and labels:
[1] = biological target: ATP-dependent 6-phosphofructokinase (Trypanosoma brucei brucei) (UniProt O15648); assay: qHTS Assay to Find Inhibitors of T. brucei phosphofructokinase: hit validation (AID 492961);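 also: luminescence reports ADP formed as PFK phosphorylates fructose-6-phosphate with ATP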
Sequence of ATP-dependent 6-phosphofructokinase (Trypanosoma brucei brucei) (O15648 whole entry, looked up): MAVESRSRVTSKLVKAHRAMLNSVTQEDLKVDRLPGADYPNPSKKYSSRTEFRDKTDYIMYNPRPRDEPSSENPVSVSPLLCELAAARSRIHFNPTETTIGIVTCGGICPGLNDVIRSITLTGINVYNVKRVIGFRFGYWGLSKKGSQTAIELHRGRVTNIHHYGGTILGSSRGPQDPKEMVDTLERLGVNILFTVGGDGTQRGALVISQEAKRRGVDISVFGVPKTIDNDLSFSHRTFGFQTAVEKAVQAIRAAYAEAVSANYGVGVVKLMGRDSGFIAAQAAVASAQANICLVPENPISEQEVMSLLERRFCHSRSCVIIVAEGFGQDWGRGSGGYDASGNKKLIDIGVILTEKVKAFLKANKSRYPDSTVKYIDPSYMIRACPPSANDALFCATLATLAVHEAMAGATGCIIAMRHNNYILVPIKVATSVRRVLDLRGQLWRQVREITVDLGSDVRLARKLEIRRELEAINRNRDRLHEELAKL
Outline: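 Percent activity derived from corrected luminescence, normalized between 0x and 1x enzyme controls, then fitted to concentration-response curves. Conditions: 1.25 nM PFK, 0.1 mM ATP, 0.5 mM F6P, 45 min RT.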

[2] = biological target: Ubiquitin carboxyl-terminal hydrolase 1 (Homo sapiens) (UniProt O94782); assay: Inhibitors of USP1/UAF1: Pilot qHTS (AID 504865);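 also: rhodamine fluorescence freed from ubiquitin-rhodamine substrate followed over time; top concentration of the series differs between compounds; nearly all actives have a fitted effect of over 35% in size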
Sequence of Ubiquitin carboxyl-terminal hydrolase 1 (Homo sapiens) (O94782 whole entry, looked up): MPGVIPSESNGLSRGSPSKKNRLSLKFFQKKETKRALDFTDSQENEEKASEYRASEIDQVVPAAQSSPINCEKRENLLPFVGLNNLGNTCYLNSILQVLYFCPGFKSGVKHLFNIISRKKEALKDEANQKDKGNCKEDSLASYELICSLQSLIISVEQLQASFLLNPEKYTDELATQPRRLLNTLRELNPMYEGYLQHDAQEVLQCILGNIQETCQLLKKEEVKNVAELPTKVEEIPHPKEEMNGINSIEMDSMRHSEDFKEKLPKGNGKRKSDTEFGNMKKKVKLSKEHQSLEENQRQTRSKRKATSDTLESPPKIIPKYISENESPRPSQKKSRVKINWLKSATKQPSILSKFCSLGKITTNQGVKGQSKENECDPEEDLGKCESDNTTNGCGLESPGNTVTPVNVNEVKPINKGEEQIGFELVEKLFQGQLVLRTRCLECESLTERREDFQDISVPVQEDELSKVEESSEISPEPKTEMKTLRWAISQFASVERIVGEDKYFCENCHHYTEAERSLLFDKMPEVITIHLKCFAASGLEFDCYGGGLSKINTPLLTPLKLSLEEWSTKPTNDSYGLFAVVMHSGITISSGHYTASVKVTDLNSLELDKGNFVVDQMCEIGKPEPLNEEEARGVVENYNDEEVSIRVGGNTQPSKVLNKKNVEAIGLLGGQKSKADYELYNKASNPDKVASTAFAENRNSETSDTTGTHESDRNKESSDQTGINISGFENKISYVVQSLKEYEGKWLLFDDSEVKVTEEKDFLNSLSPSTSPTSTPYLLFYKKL
Outline: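 Kinetic fluorescence assay: 1nM USP1/UAF1, 15 min compound preincubation, then 150nM Ub-Rho; 480/540 nm.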

[3] = biological target: Luciferin 4-monooxygenase (Photinus pyralis) (UniProt P08659); assay: Biochemical firefly luciferase enzyme assay for NPC (AID 624030);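 also: purified P. pyralis luciferase at 10 nM with luciferin and ATP substrate; nearly all actives have a fitted effect of over 70% in size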
Sequence of Luciferin 4-monooxygenase (Photinus pyralis) (P08659 whole entry, looked up): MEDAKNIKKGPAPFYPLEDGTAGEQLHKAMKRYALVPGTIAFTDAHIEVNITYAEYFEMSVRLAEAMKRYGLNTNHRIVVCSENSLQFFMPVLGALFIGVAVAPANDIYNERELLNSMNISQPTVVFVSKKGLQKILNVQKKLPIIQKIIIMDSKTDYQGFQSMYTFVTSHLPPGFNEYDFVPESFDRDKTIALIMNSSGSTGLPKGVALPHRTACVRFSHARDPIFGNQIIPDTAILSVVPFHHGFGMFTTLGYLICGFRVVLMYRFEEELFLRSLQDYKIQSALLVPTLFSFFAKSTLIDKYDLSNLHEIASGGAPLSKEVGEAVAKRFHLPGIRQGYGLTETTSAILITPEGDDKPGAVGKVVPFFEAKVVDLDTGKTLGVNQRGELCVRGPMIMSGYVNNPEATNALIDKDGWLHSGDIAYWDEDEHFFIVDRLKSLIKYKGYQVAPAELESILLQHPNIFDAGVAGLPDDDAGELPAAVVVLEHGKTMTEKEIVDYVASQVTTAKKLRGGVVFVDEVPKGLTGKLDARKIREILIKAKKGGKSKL
Outline: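 Counter-screen for direct inhibition of the luciferase enzyme by approved-drug library compounds, run at 10 nM enzyme in 50 mM Tris acetate (final). Luminescence was read within 5 min of enzyme-buffer addition and normalized to PTC124 versus DMSO (0%).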

[4] = S16 Schwann cell PMP22 intronic element firefly luciferase assay (AID 624032); also: potency is read from the fitted curve at half-maximal effect; nearly all actives have a fitted effect of over 30% in size
Outline: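 Rat S16 Schwann cells stably carrying a PMP22 intronic element-driven Fluc reporter were seeded overnight, then exposed to compounds for 24 h at 37 °C. Luminescence was normalized to PTC124 (positive control) and DMSO (0% activity).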

[5] = S16 Schwann cell PMP22 intronic element beta-lactamase assay (AID 624044; calls by dose curve; also: potency is read from the fitted curve at half-maximal effect; nearly all actives have a fitted effect of over 15% in size)
Outline: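 Beta-lactamase reporter under a PMP22 intronic regulatory element in stable S16 rat Schwann cells; 24 h compound exposure. 460 nm blue signal normalized between DMSO (0%) and potassium clavulanate, with 535 nm FRET tracking viability; curves classed by r2 and response.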

[6] = tested on: Zika virus NS2B-NS3 protease (unlinked); assay: Optimization of GU AMC qHTS for Zika virus inhibitors: Unlinked NS2B-NS3 protease assay (AID 1347151); also: nearly all actives have a fitted effect of over 80% in size
Outline: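 Percent inhibition is derived from the 15-min change in AMC fluorescence, normalized against no-inhibitor and no-enzyme controls, then fitted to a 4-parameter Hill curve. Aprotinin was the intraplate control.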

[7] = qHTS profiling for inhibitors of Plasmodium falciparum proliferation (AID 504749); also: potency is read from the fitted curve at half-maximal effect; nearly all actives have a fitted effect of over 60% in size; details: P. falciparum in erythrocytes, SYBR Green DNA, 72 h
Outline: (§1)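 Fluorescence of SYBR Green-bound parasite DNA, read at 485/535 nm, served as the growth measure. Infected erythrocytes were cultured with compound 72 h; artemisinin (0.29 uM) and DMSO wells defined the normalization range.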

3D7 = assay: as above; details: P. falciparum in erythrocytes, SYBR Green DNA, 72 h; series mostly up to 28.7 µM
Outline: as §1

7G8 = assay: as above; details: P. falciparum in erythrocytes, SYBR Green DNA, 72 h; series mostly up to 28.7 µM
Outline: as §1

AA1029 = assay: as above; details: P. falciparum in erythrocytes, SYBR Green DNA, 72 h; series mostly up to 28.7 µM
Outline: as §1

AS120 = assay: as above; details: P. falciparum in erythrocytes, SYBR Green DNA, 72 h; series mostly up to 28.7 µM
Outline: as §1

ATS189 = assay: as above; details: P. falciparum in erythrocytes, SYBR Green DNA, 72 h; series mostly up to 28.7 µM
Outline: as §1

ATS95 = assay: as above; details: P. falciparum in erythrocytes, SYBR Green DNA, 72 h; series mostly up to 28.7 µM
Outline: as §1

C2A = assay: as above; details: P. falciparum in erythrocytes, SYBR Green DNA, 72 h; series mostly up to 28.7 µM
Outline: as §1

CP185 = assay: as above; details: P. falciparum in erythrocytes, SYBR Green DNA, 72 h; series mostly up to 28.7 µM
Outline: as §1

CP191 = assay: as above; details: P. falciparum in erythrocytes, SYBR Green DNA, 72 h; series mostly up to 28.7 µM
Outline: as §1

CP192 = assay: as above; details: P. falciparum in erythrocytes, SYBR Green DNA, 72 h; series mostly up to 28.7 µM
Outline: as §1

CP194 = assay: as above; details: P. falciparum in erythrocytes, SYBR Green DNA, 72 h; series mostly up to 28.7 µM
Outline: as §1

CP201 = assay: as above; details: P. falciparum in erythrocytes, SYBR Green DNA, 72 h; series mostly up to 28.7 µM
Outline: as §1

CP203 = assay: as above; details: P. falciparum in erythrocytes, SYBR Green DNA, 72 h; series mostly up to 28.7 µM
Outline: as §1

CP211 = assay: as above; details: P. falciparum in erythrocytes, SYBR Green DNA, 72 h; series mostly up to 28.7 µM
Outline: as §1

CP215 = assay: as above; details: P. falciparum in erythrocytes, SYBR Green DNA, 72 h; series mostly up to 28.7 µM
Outline: as §1

CP217 = assay: as above; details: P. falciparum in erythrocytes, SYBR Green DNA, 72 h; series mostly up to 28.7 µM
Outline: as §1

CP237 = assay: as above; details: P. falciparum in erythrocytes, SYBR Green DNA, 72 h; series mostly up to 28.7 µM
Outline: as §1

CP238 = assay: as above; details: P. falciparum in erythrocytes, SYBR Green DNA, 72 h; series mostly up to 28.7 µM
Outline: as §1

CP247 = assay: as above; details: P. falciparum in erythrocytes, SYBR Green DNA, 72 h; series mostly up to 28.7 µM
Outline: as §1

CP250 = assay: as above; details: P. falciparum in erythrocytes, SYBR Green DNA, 72 h; series mostly up to 28.7 µM
Outline: as §1

CP252 = assay: as above; details: P. falciparum in erythrocytes, SYBR Green DNA, 72 h; series mostly up to 28.7 µM
Outline: as §1

CP256 = assay: as above; details: P. falciparum in erythrocytes, SYBR Green DNA, 72 h; series mostly up to 28.7 µM
Outline: as §1

CP260 = assay: as above; details: P. falciparum in erythrocytes, SYBR Green DNA, 72 h; series mostly up to 28.7 µM
Outline: as §1

CP262 = assay: as above; details: P. falciparum in erythrocytes, SYBR Green DNA, 72 h; series mostly up to 28.7 µM
Outline: as §1

CP265 = assay: as above; details: P. falciparum in erythrocytes, SYBR Green DNA, 72 h; series mostly up to 28.7 µM
Outline: as §1

CP266 = assay: as above; details: P. falciparum in erythrocytes, SYBR Green DNA, 72 h; series mostly up to 28.7 µM
Outline: as §1

CP268 = assay: as above; details: P. falciparum in erythrocytes, SYBR Green DNA, 72 h; series mostly up to 28.7 µM
Outline: as §1

CP269 = assay: as above; details: P. falciparum in erythrocytes, SYBR Green DNA, 72 h; series mostly up to 28.7 µM
Outline: as §1

CP286 = assay: as above; details: P. falciparum in erythrocytes, SYBR Green DNA, 72 h; series mostly up to 28.7 µM
Outline: as §1

CP291 = assay: as above; details: P. falciparum in erythrocytes, SYBR Green DNA, 72 h; series mostly up to 28.7 µM
Outline: as §1

CP297 = assay: as above; details: P. falciparum in erythrocytes, SYBR Green DNA, 72 h; series mostly up to 28.7 µM
Outline: as §1

CP305 = assay: as above; details: P. falciparum in erythrocytes, SYBR Green DNA, 72 h; series mostly up to 28.7 µM
Outline: as §1

CP315 = assay: as above; details: P. falciparum in erythrocytes, SYBR Green DNA, 72 h; series mostly up to 28.7 µM
Outline: as §1

CP325 = assay: as above; details: P. falciparum in erythrocytes, SYBR Green DNA, 72 h; series mostly up to 28.7 µM
Outline: as §1

CP329 = assay: as above; details: P. falciparum in erythrocytes, SYBR Green DNA, 72 h; series mostly up to 28.7 µM
Outline: as §1

CP335 = assay: as above; details: P. falciparum in erythrocytes, SYBR Green DNA, 72 h; series mostly up to 28.7 µM
Outline: as §1

DFO2036 = assay: as above; details: P. falciparum in erythrocytes, SYBR Green DNA, 72 h; series mostly up to 28.7 µM
Outline: as §1

DIV14 = assay: as above; details: P. falciparum in erythrocytes, SYBR Green DNA, 72 h; series mostly up to 28.7 µM
Outline: as §1

DIV17 = assay: as above; details: P. falciparum in erythrocytes, SYBR Green DNA, 72 h; series mostly up to 28.7 µM
Outline: as §1

DIV30 = assay: as above; details: P. falciparum in erythrocytes, SYBR Green DNA, 72 h; series mostly up to 28.7 µM
Outline: as §1

Dd2 = assay: as above; details: P. falciparum in erythrocytes, SYBR Green DNA, 72 h; series mostly up to 28.7 µM
Outline: as §1

ECU = assay: as above; details: P. falciparum in erythrocytes, SYBR Green DNA, 72 h; series mostly up to 28.7 µM
Outline: as §1

FAB9 = assay: as above; details: P. falciparum in erythrocytes, SYBR Green DNA, 72 h; series mostly up to 28.7 µM
Outline: as §1

GB4 = assay: as above; details: P. falciparum in erythrocytes, SYBR Green DNA, 72 h; series mostly up to 28.7 µM
Outline: as §1

HB3 = assay: as above; details: P. falciparum in erythrocytes, SYBR Green DNA, 72 h; series mostly up to 28.7 µM
Outline: as §1

ICS = assay: as above; details: P. falciparum in erythrocytes, SYBR Green DNA, 72 h; series mostly up to 28.7 µM
Outline: as §1

N140 = assay: as above; details: P. falciparum in erythrocytes, SYBR Green DNA, 72 h; series mostly up to 28.7 µM
Outline: as §1

P93_24 = assay: as above; details: P. falciparum in erythrocytes, SYBR Green DNA, 72 h; series mostly up to 28.7 µM
Outline: as §1

P94_40 = assay: as above; details: P. falciparum in erythrocytes, SYBR Green DNA, 72 h; series mostly up to 28.7 µM
Outline: as §1

PAD = assay: as above; details: P. falciparum in erythrocytes, SYBR Green DNA, 72 h; series mostly up to 28.7 µM
Outline: as §1

PC15 = assay: as above; details: P. falciparum in erythrocytes, SYBR Green DNA, 72 h; series mostly up to 28.7 µM
Outline: as §1

PC26 = assay: as above; details: P. falciparum in erythrocytes, SYBR Green DNA, 72 h; series mostly up to 28.7 µM
Outline: as §1

PC49 = assay: as above; details: P. falciparum in erythrocytes, SYBR Green DNA, 72 h; series mostly up to 28.7 µM
Outline: as §1

SC27B = assay: as above; details: P. falciparum in erythrocytes, SYBR Green DNA, 72 h; series mostly up to 28.7 µM
Outline: as §1

TAB109 = assay: as above; details: P. falciparum in erythrocytes, SYBR Green DNA, 72 h; series mostly up to 28.7 µM
Outline: as §1

TAB113 = assay: as above; details: P. falciparum in erythrocytes, SYBR Green DNA, 72 h; series mostly up to 28.7 µM
Outline: as §1

TAB165 = assay: as above; details: P. falciparum in erythrocytes, SYBR Green DNA, 72 h; series mostly up to 28.7 µM
Outline: as §1

Measured: Potency

CC(C)C[C@@H](NC(=O)[C@H](Cc1ccccc1)NC(=O)c1cnccn1)B(O)O
inactive: [1] | [2] | [3] | [6]
active: [4] 3.6 nM | [5] 12.6 nM | [7]; parasite line A 89.1 nM | [7]; parasite line B 63.1 nM | 3D7 126 nM | 7G8 31.6 nM | AA1029 70.8 nM | AS120 100 nM | ATS189 112 nM | ATS95 56.2 nM | C2A 126 nM | CP185 112 nM | CP191 89.1 nM | CP192 151 nM | CP194 426 nM | CP201 601 nM | CP203 169 nM | CP211 757 nM | CP215 536 nM | CP217 126 nM | CP237 79.4 nM | CP238 112 nM | CP247 126 nM | CP250 100 nM | CP252 89.1 nM | CP256 126 nM | CP260 112 nM | CP262 95.3 nM | CP265 112 nM | CP266 169 nM | CP268 95.3 nM | CP269 135 nM | CP286 63.1 nM | CP291 135 nM | CP297 269 nM | CP305 675 nM | CP315 190 nM | CP325 135 nM | CP329 95.3 nM | CP335 95.3 nM | DFO2036 100 nM | DIV14 426 nM | DIV17 301 nM | DIV30 190 nM | Dd2 100 nM | ECU 126 nM | FAB9 141 nM | GB4 107 nM | HB3 79.4 nM | ICS 44.7 nM | N140 70.8 nM | P93_24 79.4 nM | P94_40 112 nM | PAD 112 nM | PC15 79.4 nM | PC26 213 nM | PC49 141 nM | SC27B 100 nM | TAB109 35.5 nM | TAB113 100 nM | TAB165 112 nM

Source: PubChem BioAssay (NCATS)
